Assay [1] addresses Glutathione peroxidase 1 (Homo sapiens) (UniProt P07203). In words: Primary qHTS Assay for Inhibitors of Recombinant Selenoprotein Glutathione Peroxidase 1 (GPX1) (AID 1845191). Further: nearly all actives have a fitted effect of over 65% in size. Further: potency means the concentration at half of the fitted maximal effect. The gist of the method:
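GPX1 10 nM, GR 100 nM, GSH 1 mM, NADPH 0.5 mM, CHP 0.5 mM (final). 30-min cpd preincubation, RT. Ex340/Em450 read t=0, t=15 min.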
Background: qHTS replaces the single test concentration by a dilution series.

Assay [2] addresses Phospholipid hydroperoxide glutathione peroxidase GPX4 (Homo sapiens) (UniProt P36969). Put plainly: Primary qHTS Assay for Inhibitors of Recombinant Selenoprotein Glutathione Peroxidase 4 (GPX4) (AID 1845192). Further: nearly all actives have a fitted effect of over 65% in size. Further: potency means the concentration at half of the fitted maximal effect. The gist of the method:
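qHTS, GR-coupled: GPX4 200 nM + cpd 30 min RT → GSH 1 mM, NADPH 0.5 mM, GR 100 nM → CHP 0.5 mM start; fluor 340/450 at t0 and t15 min; no-enzyme wells as control.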

Assay [3] has as its target Luciferin 4-monooxygenase (Photinus pyralis) (UniProt P08659). In words: Primary firefly luciferase (FLuc) qHTS assay for identification of artifact compounds. (AID 1845220). Further: nearly all actives have a fitted effect of over 60% in size. The gist of the method: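 In this counter-screen for luciferase artifacts, test compounds met substrate (10 uM each luciferin and ATP) before 10 nM enzyme started the reaction. Light output was measured 5 min later.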

The nature of assay [4]: Primary fluorescence-based thiol-reactive (MSTI) qHTS assay for identification of artifact compounds. (AID 1845221).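 Further: series mostly up to about 54 µM; thiol-reactive compounds lower the probe fluorescence signal; nearly all actives have a fitted effect of over 65% in size.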 The gist of the method: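 Thiol-reactive compounds detected by quenching of 4 uM MSTI fluorescence (525/598 nm) after 1 h room-temperature dark incubation in PBS pH 7.4, 2% DMSO. qHTS titration; percent inhibition Hill-fitted against Acetyl-MSTI/MSTI controls.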

The test system of assay [5] is Nanoluciferase (engineered Oplophorus gracilirostris luciferase). In words: Primary Nanoluciferase (NLuc) qHTS assay for identification of artifact compounds. (AID 1845222).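 Further: NLuc secreted into diluted conditioned medium of S16 cells; series mostly up to about 54 µM.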 A digest of the protocol:
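Using secreted nanoluciferase in S16 culture medium (0.22 um filtered, 1:55 dilution), compounds were preincubated 15 min at RT. Signal was generated with Nano-Glo reagent (1:100) over 5 min.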

Assay [6] can be described thus: Primary redox qHTS assay for identification of artifact compounds. (AID 1845223). The gist of the method: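 Redox-cycling detection via DTT (250 uM final) oxidation coupled to Amplex Red (25 uM)/HRP (250 mU/mL) in HBSS. 15 min preincubation plus 30 min after DTT, room temperature. Ex/Em 525/598 nm; 4-parameter Hill fit against DMSO and 10 uM DA3003.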

Records with an inconclusive call do not appear. Active and inactive are the calls of the source. The call rests on the fitted dose curve; in most records, active means well fitted curve in the direction sought with a large enough effect; inconclusive means small, poorly fitted or top-dose-only effect, or another doubt; inactive means no such curve, though single readings can be large; an effect the other way counts as inactive or inconclusive.

These results are taken from PubChem BioAssay (NCATS).

Sequence of Glutathione peroxidase 1 (Homo sapiens) (P07203 whole entry, looked up): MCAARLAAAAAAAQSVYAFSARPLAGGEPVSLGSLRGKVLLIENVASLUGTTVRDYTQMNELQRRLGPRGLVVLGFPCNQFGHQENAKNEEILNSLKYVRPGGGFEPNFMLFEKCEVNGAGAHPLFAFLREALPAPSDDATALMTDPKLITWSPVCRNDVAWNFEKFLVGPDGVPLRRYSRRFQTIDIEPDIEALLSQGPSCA
Sequence of Phospholipid hydroperoxide glutathione peroxidase GPX4 (Homo sapiens) (P36969 whole entry, looked up): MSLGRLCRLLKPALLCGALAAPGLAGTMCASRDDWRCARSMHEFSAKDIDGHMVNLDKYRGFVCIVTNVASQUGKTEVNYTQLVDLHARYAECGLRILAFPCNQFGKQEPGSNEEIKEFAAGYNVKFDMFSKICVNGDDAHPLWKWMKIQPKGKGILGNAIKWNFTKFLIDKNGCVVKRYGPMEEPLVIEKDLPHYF

Turning to `CC(=O)OCC(=O)[C@@]1(O)CCC2C3CCC4=CC(=O)CC[C@]4(C)C3[C@@H](O)C[C@@]21C` (stereo partly specified), the Potency entry in assay [1] and in assay [2] was “inactive” each time.

On to `CCOc1c(N2CCOCC2)cnn(C)c1=O`, for which the Potency entry in assay [1] and in assay [2] was “inactive” each time.

`CO/N=C(/C(=O)N[C@@H]1C(=O)N2C(C(=O)[O-])=C(C[n+]3ccn4ncccc43)CS[C@H]12)c1nsc(N)n1`: the Potency in assay [1] is 20.2 µM (active); in assay [2], 17.8 µM (active).

For the compound `O=[N+]([O-])c1cncn1CCN1CCOCC1`, the Potency entry in assay [1] and in assay [2] was “inactive” in each case.

Take `C[C@@H]1CCC[C@H](C)N1CCCC(O)(c1ccccc1)c1ccccn1` (stereo partly specified): the Potency entry in assay [1] and in assay [2] was “inactive” in each case.

Take `C[C@@H]1C[C@H]2[C@@H]3CCC4=CC(=O)C=C[C@]4(C)[C@@]3(F)[C@@H](O)C[C@]2(C)[C@@]1(O)C(=O)COC(=O)c1ccncc1`: the Potency result in assay [1] and in assay [2] was “inactive” in each case.

Regarding `C/C(=N\O)[C@@H](C)NCC(C)(C)CN[C@H](C)/C(C)=N/O`, the Potency result in assay [1] and in assay [2] was “inactive” throughout.

On to `C[C@]12CCC(=O)C=C1CC[C@@H]1[C@@H]2[C@@H](O)C[C@@]2(C)[C@H]1CC[C@]2(O)C(=O)COC(=O)CCC(=O)O`, for which the Potency result in assay [1] and in assay [2] was “inactive” each time.

Turning to `CCN(CC)CC(=O)OCC(=O)[C@@]1(O)CC[C@H]2[C@@H]3CCC4=CC(=O)CC[C@]4(C)[C@H]3[C@@H](O)C[C@@]21C`, the Potency entry in assay [1] and in assay [2] was “inactive” in each case.

Consider `NS(=O)(=O)c1cc2c(cc1Cl)CN(C1CCCCC1)C2=O`, for which the Potency result in assay [1] and in assay [2] was “inactive” throughout.

As to `C[C@H]1NCc2cc(-c3ccc4c(=O)c(C(=O)O)cn(C5CC5)c4c3OC(F)F)ccc21`, the Potency entry in assay [1] and in assay [2] was “inactive” each time.

For the compound `O=C(OCC(O)CO)c1ccccc1Nc1ccnc2c(C(F)(F)F)cccc12` (stereo unspecified), the Potency entry in assay [1] and in assay [2] was “inactive” throughout.

As for `O=C(CO)[C@@H](O)[C@H](O)[C@@H](O)CO`, the Potency result in assay [1] and in assay [2] was “inactive” throughout.

Consider `COC(=O)C1=C(C)NC(C)=C(C(=O)OCCc2ccc(N3CCN(C(c4ccccc4)c4ccccc4)CC3)cc2)C1c1cccc([N+](=O)[O-])c1` (stereo unspecified), for which the Potency result in assay [1] and in assay [2] was “inactive” in each case.

On to `C/C(=C1\CCOC(=O)S1)N(C=O)Cc1cnc(C)nc1N`, for which the Potency entry in assay [1] and in assay [2] was “inactive” each time.

In the case of `CCCCCCOC(=O)NC(=N)c1ccc(NCc2nc3cc(C(=O)N(CCC(=O)OCC)c4ccccn4)ccc3n2C)cc1`, the Potency entry in assay [1] and in assay [2] was “inactive” each time.

In the case of `CC(C)Cc1ccc(C(C)C(=O)OCc2ccccn2)cc1` (stereo unspecified), the Potency entry in assay [1] and in assay [2] was “inactive” in each case.

`CCOC(=O)OCC/C(SC(=O)OCC)=C(\C)N(C=O)Cc1cnc(C)nc1N`: the Potency entry in assay [1] and in assay [2] was “inactive” throughout.

Turning to `CCCC(=O)O[C@]1(C(=O)CC)CC[C@H]2[C@@H]3CCC4=CC(=O)CC[C@]4(C)[C@H]3[C@@H](O)C[C@@]21C`, the Potency entry in assay [1] and in assay [2] was “inactive” each time.

With `[O-][n+]1cccc(/C(Cl)=N/OC[C@@H](O)CN2CCCCC2)c1`, the Potency entry in assay [1] and in assay [2] was “inactive” in each case.

As to `CC(=O)[C@@]1(O)CC[C@H]2[C@@H]3C[C@H](C)C4=CC(=O)CC[C@]4(C)[C@H]3CC[C@@]21C`, the Potency entry in assay [1] and in assay [2] was “inactive” each time.

Consider `CCCCCN(CCCOC)C(=O)C(CCC(=O)O)NC(=O)c1ccc(Cl)c(Cl)c1` (stereo unspecified), for which the Potency entry in assay [1] and in assay [2] was “inactive” in each case.

For `NS(=O)(=O)c1ccc(N2CCCCS2(=O)=O)cc1`, the Potency result in assay [1] and in assay [2] was “inactive” in each case.

Turning to `O=c1[nH]c(=O)n([C@H]2O[C@H](CO)[C@@H](O)[C@@H]2O)cc1/C=C\Br`, the Potency result in assay [1] and in assay [2] was “inactive” in each case.

As to `CN(C)CCCOC1(Cc2ccccc2)CCCCCC1`, the Potency entry in assay [1] and in assay [2] was “inactive” throughout.

As for `CC[N+]1(CC)CCC(=C(c2ccccc2)c2ccccc2)C1C` (stereo unspecified), the Potency result in assay [1], in assay [2], in assay [3], in assay [4] and in assay [5] was “inactive” in each case. In assay [6], the call was inactive.

Consider `CC(=O)OCC(=O)Nc1cc(C#N)cc(NC(=O)COC(C)=O)c1Cl`, for which the Potency entry in assay [1], in assay [2], in assay [3], in assay [4] and in assay [5] was “inactive” in each case. For the same compound, in assay [6], the compound was called inactive.

Take `CCNC(=O)NCCCOc1cccc(CN2CCCCC2)c1`: the Potency entry in assay [1], in assay [2], in assay [3], in assay [4] and in assay [5] was “inactive” in each case. Moreover, the result in assay [6] was inactive.

For the compound `CC1CC(=O)NN=C1c1ccc(NCC(C)(C)NCC(O)COc2cc(Cl)ccc2C#N)cc1` (stereo unspecified), the Potency entry in assay [3] and in assay [5] was “inactive” each time. The compound was classed as inactive in assay [6].

For `O=C(CCCCCCCCC#CI)Oc1ccccc1`, the Potency entry in assay [1], in assay [3] and in assay [4] was “inactive” in each case. Also, the result in assay [6] was inactive.

In the case of `O=C(O)[C@H](O)[C@@H](O)[C@H](O[C@@H]1O[C@H](CO)[C@H](O)[C@H](O)[C@H]1O)[C@H](O)CO`, the Potency result in assay [2] was “inactive”.

As for `C=CC[N+]1([C@H]2C[C@H]3[C@@H]4CC[C@H]5C[C@H](OC(C)=O)[C@@H](N6CCCCC6)C[C@]5(C)[C@H]4CC[C@]3(C)[C@H]2OC(=O)CC)CCCCC1`, the Potency entry in assay [1], in assay [3], in assay [4] and in assay [5] was “inactive” in each case.

With `O=C(NN1CCCC1)NS(=O)(=O)c1ccc(Cl)cc1`, the Potency entry in assay [1], in assay [2], in assay [3], in assay [4] and in assay [5] was “inactive” in each case. Besides, the outcome in assay [6] was inactive.

Regarding `CO/N=C(/C(=O)N[C@@H]1C(=O)N2C(C(=O)O)=C(Cn3nnc(C)n3)CS[C@H]12)c1csc(N)n1`, the Potency in assay [1] was 14.3 µM (active). The Potency entry in assay [2], in assay [3], in assay [4] and in assay [5] was “inactive” throughout. In assay [6], the call was inactive.

As to `COC(=O)C1=C(C)NC(COC(N)=O)=C(C(=O)OC(C)C)C1c1cccc(Cl)c1Cl` (stereo unspecified), the Potency entry in assay [1], in assay [3] and in assay [4] was “inactive” throughout. In addition, the compound was classed as inactive in assay [6].

Turning to `O=C(O)Cc1ccccc1Oc1ccc(Cl)cc1Cl`, the Potency result in assay [1], in assay [2], in assay [3] and in assay [4] was “inactive” in each case. In assay [6], the compound was called inactive.
